According to PubChem BioAssay AID1159580 (chemical genetic matrix, 2015):
Among all 5,500 compounds or so, about 2,000 (36%) were called active. Not shown: some 18% with an inconclusive outcome. No stated cut-off is given here; in the data, active means normalized growth mostly below about 0.91 (no sharp cut-off); inconclusive means no clear call, values can overlap the other calls; inactive means mostly above about 0.92. The list shows a part of the results.

Test: chemical genetic growth profiling, strain panel (AID 1159580);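 further: tested at 20 µM; growth read once vehicle control cultures reached saturation at 30 °C; 1 = growth at the plate median or of vehicle wells; lower values mean less growth of the strain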
Conditions: growth OD
[1] = S. cerevisiae deletion strains, locus YAL013W, strain DEP1, active compounds read low
[2] = S. cerevisiae deletion strains, locus YCL061C, strain MRC1, active compounds read low
[3] = S. cerevisiae deletion strains, locus YGR078C, strain PAC10, active compounds read low
[4] = S. cerevisiae deletion strains, locus YHR030C, strain SLT2, active compounds read low
[5] = S. cerevisiae deletion strains, locus YMR263W, strain SAP30, active compounds read low
[6] = S. cerevisiae deletion strains, locus YNL153C, strain GIM3, active compounds read low
[7] = S. cerevisiae deletion strains, locus YNL322C, strain KRE1, active compounds read low
[8] = S. cerevisiae deletion strains, locus YAL040C, strain CLN3, active compounds read low
[9] = S. cerevisiae deletion strains, locus YER002W, strain NOP16, active compounds read low
[10] = S. cerevisiae deletion strains, locus YNL175C, strain NOP13, active compounds read low
[11] = S. cerevisiae deletion strains, locus YNL197C, strain WHI3, active compounds read low
[12] = S. cerevisiae deletion strains, locus YNL224C, strain SQS1, active compounds read low
[13] = S. cerevisiae deletion strains, locus YOR083W, strain WHI5 (second series), active compounds read low

Measured: normalized growth

O=C1c2ccccc2C(=O)C1(c1ccccc1)[N+](=O)[O-]
active: [1] 0.848 | S. cerevisiae deletion strains, locus YBR229C, strain ROT2, active compounds read low 0.78 | [2] 0.818 | S. cerevisiae deletion strains, locus YDL101C, strain DUN1, active compounds read low 0.776 | S. cerevisiae deletion strains, locus YDL134C, strain PPH21, active compounds read low 0.897 | [3] 0.664 | [4] 0.587 | S. cerevisiae deletion strains, locus YHR087W, strain rtc3, active compounds read low 0.811 | S. cerevisiae deletion strains, locus YJR043C, strain POL32, active compounds read low 0.861 | S. cerevisiae deletion strains, locus YJR075W, strain HOC1, active compounds read low 0.747 | S. cerevisiae deletion strains, locus YLR039C, strain RIC1, active compounds read low 0.734 | S. cerevisiae deletion strains, locus YLR262C, strain YPT6, active compounds read low 0.8 | S. cerevisiae deletion strains, locus YMR219W, strain ESC1, active compounds read low 0.832 | [5] 0.813 | [6] 0.803 | S. cerevisiae deletion strains, locus YNR030W, strain Alg12, active compounds read low 0.0637 | S. cerevisiae deletion strains, locus YPL055C, strain LGE1, active compounds read low 0.799 | S. cerevisiae deletion strains, locus YPL241C, strain CIN2, active compounds read low 0.0628
inactive: S. cerevisiae deletion strains, locus YEL061C, strain CIN8, active compounds read low 0.943 | S. cerevisiae deletion strains, locus YLR058C, strain SHM2 (second series), active compounds read low 1.03 | S. cerevisiae deletion strains, locus YLR085C, strain ARP6, active compounds read low 0.975 | S. cerevisiae deletion strains, locus YML094W, strain GIM5, active compounds read low 0.946 | S. cerevisiae deletion strains, locus YMR307W, strain GAS1, active compounds read low 0.919 | S. cerevisiae deletion strains, locus YNL298W, strain CLA4 (second series), active compounds read low 0.956 | [7] 1.01 | S. cerevisiae deletion strains, locus YOL006C, strain TOP1, active compounds read low 0.893 | S. cerevisiae deletion strains, locus YPR135W, strain CTF4, active compounds read low 0.798 | S. cerevisiae strains, strain wild type, active compounds read low 0.985

O=C1NC(=O)C(c2ccccc2)(c2ccccc2)N1
inactive: [1] 1.01 | [8] 1.1 | S. cerevisiae deletion strains, locus YCL061C, strain MRC1 (second series), active compounds read low 1 | S. cerevisiae deletion strains, locus YDR363W, strain ESC2, active compounds read low 1.02 | [9] 0.991 | [3] 1.02 | S. cerevisiae deletion strains, locus YNL128W, strain TEP1, active compounds read low 1 | [10] 0.993 | [11] 1.01 | [12] 0.975 | [7] 1.03 | [13] 1.03

CN(C)CCCC1(c2ccc(F)cc2)OCc2cc(C#N)ccc21 (centres undefined)
inactive: S. cerevisiae deletion strains, locus YAL021C, strain ccr4, active compounds read low 0.999 | S. cerevisiae deletion strains, locus YAL026C, strain drs2, active compounds read low 0.995 | S. cerevisiae deletion strains, locus YAL030W, strain snc1, active compounds read low 0.987 | [8] 0.984 | S. cerevisiae deletion strains, locus YBL061C, strain skt5, active compounds read low 0.991 | S. cerevisiae deletion strains, locus YBR009C, strain hhf1, active compounds read low 0.979 | S. cerevisiae deletion strains, locus YBR023C, strain chs3, active compounds read low 0.987 | S. cerevisiae deletion strains, locus YBR171W, strain sec66, active compounds read low 0.983 | S. cerevisiae deletion strains, locus YBR231C, strain swc5, active compounds read low 0.981 | S. cerevisiae deletion strains, locus YBR279W, strain paf1, active compounds read low 0.979 | S. cerevisiae deletion strains, locus YCL011C, strain gbp2, active compounds read low 0.99 | S. cerevisiae deletion strains, locus YCL016C, strain dcc1, active compounds read low 0.997 | [2] 0.987 | S. cerevisiae deletion strains, locus YCL069W, strain vba3, active compounds read low 0.992 | S. cerevisiae deletion strains, locus YCR088W, strain abp1, active compounds read low 0.983 | S. cerevisiae deletion strains, locus YDL005C, strain med2, active compounds read low 0.985 | S. cerevisiae deletion strains, locus YDL040C, strain nat1, active compounds read low 0.985 | S. cerevisiae deletion strains, locus YDR001C, strain nth1, active compounds read low 0.981 | S. cerevisiae deletion strains, locus YDR069C, strain doa4, active compounds read low 0.983 | S. cerevisiae deletion strains, locus YDR137W, strain rgp1, active compounds read low 0.991 | S. cerevisiae deletion strains, locus YDR159W, strain sac3, active compounds read low 0.985 | S. cerevisiae deletion strains, locus YDR195W, strain ref2 0.946 | S. cerevisiae deletion strains, locus YDR297W, strain sur2, active compounds read low 0.993 | S. cerevisiae deletion strains, locus YDR334W, strain swr1, active compounds read low 0.983 | S. cerevisiae deletion strains, locus YDR335W, strain msn5, active compounds read low 0.991 | S. cerevisiae deletion strains, locus YDR392W, strain spt3, active compounds read low 0.894 | S. cerevisiae deletion strains, locus YEL003W, strain gim4, active compounds read low 0.987 | S. cerevisiae deletion strains, locus YEL037C, strain rad23, active compounds read low 1 | S. cerevisiae deletion strains, locus YEL061C, strain CIN8 (second series), active compounds read low 0.986 | [9] 0.994 | S. cerevisiae deletion strains, locus YER015W, strain faa2, active compounds read low 0.985 | S. cerevisiae deletion strains, locus YER016W, strain bim1, active compounds read low 0.985 | S. cerevisiae deletion strains, locus YER111C, strain swi4, active compounds read low 0.983 | S. cerevisiae deletion strains, locus YER155C, strain BEM2 (second series), active compounds read low 0.944 | S. cerevisiae deletion strains, locus YFR010W, strain ubp6, active compounds read low 0.976 | S. cerevisiae deletion strains, locus YGL167C, strain pmr1, active compounds read low 0.99 | S. cerevisiae deletion strains, locus YGL173C, strain kem1, active compounds read low 0.989 | S. cerevisiae deletion strains, locus YGL227W, strain vid30, active compounds read low 0.989 | S. cerevisiae deletion strains, locus YGL240W, strain doc1, active compounds read low 0.97 | S. cerevisiae deletion strains, locus YGL253W, strain hxk2, active compounds read low 0.993 | S. cerevisiae deletion strains, locus YGR229C, strain SMI1, active compounds read low 1.01 | S. cerevisiae deletion strains, locus YHR013C, strain ard1, active compounds read low 0.975 | S. cerevisiae deletion strains, locus YHR027C, strain rpn1, active compounds read low 0.985 | [4] 1.02 | S. cerevisiae deletion strains, locus YHR079C, strain IRE1, active compounds read low 1.03 | S. cerevisiae deletion strains, locus YHR142W, strain chs7, active compounds read low 1 | S. cerevisiae deletion strains, locus YJL092W, strain hpr5, active compounds read low 0.995 | S. cerevisiae deletion strains, locus YJL095W, strain BCK1 (second series), active compounds read low 0.989 | S. cerevisiae deletion strains, locus YJL095W, strain BCK1, active compounds read low 1.03 | S. cerevisiae deletion strains, locus YJL115W, strain asf1, active compounds read low 0.985 | S. cerevisiae deletion strains, locus YJL129C, strain trk1, active compounds read low 1 | S. cerevisiae deletion strains, locus YJL154C, strain vps35, active compounds read low 0.989 | S. cerevisiae deletion strains, locus YJL164C, strain tpk1, active compounds read low 0.987 | S. cerevisiae deletion strains, locus YJL166W, strain qcr8, active compounds read low 1 | S. cerevisiae deletion strains, locus YJL187C, strain SWE1, active compounds read low 0.987 | S. cerevisiae deletion strains, locus YJR066W, strain TOR1, active compounds read low 0.998 | S. cerevisiae deletion strains, locus YKL160W, strain elf1, active compounds read low 1 | S. cerevisiae deletion strains, locus YKR026C, strain gcn3, active compounds read low 0.96 | S. cerevisiae deletion strains, locus YKR091W, strain srl3, active compounds read low 0.991 | S. cerevisiae deletion strains, locus YLL001W, strain dnm1, active compounds read low 0.994 | S. cerevisiae deletion strains, locus YLL026W, active compounds read low 0.986 | S. cerevisiae deletion strains, locus YLL041C, strain sdh2, active compounds read low 0.992 | S. cerevisiae deletion strains, locus YLR027C, strain aat2, active compounds read low 0.98 | S. cerevisiae deletion strains, locus YLR113W, strain HOG1, active compounds read low 1.01 | S. cerevisiae deletion strains, locus YLR221C, strain rsa3, active compounds read low 1 | S. cerevisiae deletion strains, locus YLR258W, strain gsy2, active compounds read low 0.98 | S. cerevisiae deletion strains, locus YLR262C, strain YPT6 (second series), active compounds read low 1.05 | S. cerevisiae deletion strains, locus YLR320W, strain mms22, active compounds read low 0.993 | S. cerevisiae deletion strains, locus YLR342W, strain FKS1, active compounds read low 0.999 | S. cerevisiae deletion strains, locus YLR357W, strain rsc2, active compounds read low 0.952 | S. cerevisiae deletion strains, locus YLR370C, strain arc18, active compounds read low 0.989 | S. cerevisiae deletion strains, locus YLR384C, strain iki3, active compounds read low 0.98 | S. cerevisiae deletion strains, locus YML120C, strain ndi1, active compounds read low 0.978 | S. cerevisiae deletion strains, locus YMR058W, strain fet3, active compounds read low 0.993 | S. cerevisiae deletion strains, locus YMR125W, strain sto1, active compounds read low 0.951 | S. cerevisiae deletion strains, locus YMR129W, active compounds read low 0.999 | S. cerevisiae deletion strains, locus YMR205C, strain PFK2, active compounds read low 0.946 | S. cerevisiae deletion strains, locus YMR231W, strain pep5, active compounds read low 0.984 | [5] 0.962 | S. cerevisiae deletion strains, locus YNL071W, strain lat1, active compounds read low 0.99 | [6] 0.997 | [10] 1 | S. cerevisiae deletion strains, locus YNL183C, strain NPR1, active compounds read low 1 | [11] 1 | S. cerevisiae deletion strains, locus YNL209W, strain ssb2, active compounds read low 0.992 | [12] 1.02 | S. cerevisiae deletion strains, locus YNL248C, strain rpa49, active compounds read low 0.99 | S. cerevisiae deletion strains, locus YNL322C, strain KRE1 (second series), active compounds read low 0.986 | S. cerevisiae deletion strains, locus YNR049C, strain mso1, active compounds read low 0.982 | S. cerevisiae deletion strains, locus YOR001W, strain rrp6, active compounds read low 0.987 | S. cerevisiae deletion strains, locus YOR070C, strain gyp1, active compounds read low 0.985 | S. cerevisiae deletion strains, locus YOR080W, strain dia2, active compounds read low 0.99 | [13] 1.01 | S. cerevisiae deletion strains, locus YOR083W, strain WHI5, active compounds read low 0.999 | S. cerevisiae deletion strains, locus YOR106W, strain vam3, active compounds read low 1.01 | S. cerevisiae deletion strains, locus YOR231W, strain MKK1, active compounds read low 1.03 | S. cerevisiae deletion strains, locus YOR265W, strain rbl2, active compounds read low 0.987 | S. cerevisiae deletion strains, locus YOR270C, strain vph1, active compounds read low 0.996 | S. cerevisiae deletion strains, locus YOR290C, strain snf2, active compounds read low 0.985 | S. cerevisiae deletion strains, locus YPL051W, strain arl3, active compounds read low 0.997 | S. cerevisiae deletion strains, locus YPL078C, strain atp4, active compounds read low 1 | S. cerevisiae deletion strains, locus YPL106C, strain sse1, active compounds read low 0.959 | S. cerevisiae deletion strains, locus YPL240C, strain hsp82, active compounds read low 1 | S. cerevisiae deletion strains, locus YPL256C, strain CLN2, active compounds read low 1.04
